Compound activity as filed in PubChem.
KLF5 inh – inhibitors of KLF5 expression. DLD-1 KLF5 promoter-luciferase reporter, luminescence. AID 1700. inhibition, % at 5 µM. 290,000 tested, 0.23% active;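 active = inhibition above a per-plate limit of that plate's mean compound inhibition plus 3 SD, cut at about 60% in these data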;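 also: 0% = DMSO wells and 100% = LY294002 at 200 µM; higher means less KLF5 promoter-driven luciferase light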
Ba/F3 V617F tox – lowers viability of Ba/F3 cells expressing EpoR and JAK2V617F | inhibition, % at 5.6 µM | 220,000 tested, 1.1% active | ATP luminescence;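 active = inhibition above the campaign mean plus 3 SD over all tested compounds, cut at about 24% in these data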;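 also: cytokine-independent growth of Ba/F3 cells driven by EpoR plus mutant JAK2; 0% = DMSO-treated cells and 100% = JAK inhibitor I control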
BaF3 tox – parental Ba/F3 viability inhibition as JAK2V617F counter-screen | CellTiter-Glo ATP luminescence | inhibition, % at 5.6 µM | 220,000 tested, 1.1% active;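 active = inhibition above a per-campaign cutoff, the mean inhibition of all tested compounds plus 3 SD, cut at about 27% in these data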;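 also: 0% = DMSO wells and 100% = JAK Inhibitor I control wells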
DNA FID counter – displaces DNA intercalator in HCV helicase counter-screen. inhibition, % at 7.9 µM. DNA fluorescent intercalator displacement, fluorescence. 290,000 tested, 0.17% active. AID 1845; in the data active = inhibition above about 37%;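 also: 0% = vehicle and 100% = reference compound; higher means more ethidium bromide displaced from hairpin DNA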
GPR7 antag – human neuropeptides B/W receptor 1 antagonism; P48145; GPR7-expressing cells, fluorescence antagonist assay; inhibition, % at 4.4 µM; 290,000 tested, 1.1% active; in the data active = inhibition above about 16%, passing the limit was not always enough;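 also: cells stimulated with the agonist NPW; 0% = agonist with vehicle and 100% = vehicle without agonist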
Target sequence (P48145 whole entry, looked up): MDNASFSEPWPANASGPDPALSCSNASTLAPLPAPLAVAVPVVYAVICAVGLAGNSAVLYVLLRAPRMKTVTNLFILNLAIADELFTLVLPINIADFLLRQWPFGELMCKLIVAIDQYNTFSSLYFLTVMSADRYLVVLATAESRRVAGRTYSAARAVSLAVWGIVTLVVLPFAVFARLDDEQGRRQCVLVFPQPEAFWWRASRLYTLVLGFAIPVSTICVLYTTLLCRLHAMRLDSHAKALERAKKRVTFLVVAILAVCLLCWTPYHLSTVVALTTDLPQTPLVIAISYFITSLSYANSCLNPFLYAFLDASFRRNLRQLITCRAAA
IEC-6 tox – counter-screen for KLF5 inhibitors: cytotoxicity in IEC-6 cells; IEC-6 cytotoxicity, luminescence viability; inhibition, % at 5 µM; 290,000 tested, 0.78% active; in the data active = inhibition above about 22%;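 also: 0% = plate median of test compound wells and 100% = cytotoxic reference compound wells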
BaF3 parental 2 – counter-screen for JAK2V617F inhibitors: parental Ba/F3 viability inhibitors. CellTiter-Glo luminescence; cells kept alive by added IL-3. 580 tested, 31% active. inhibition, % at 5.6 µM. shares compounds with Ba/F3 V617F tox;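 active = cell growth inhibition above the hit limit set in the earlier mutant JAK2 cell screen, cut at about 27% in these data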;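 also: plate controls were DMSO-treated cells for no effect and JAK Inhibitor I control wells for full effect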
JAK2V617F conf – confirmation: loss of viability in JAK2V617F-dependent Ba/F3 cells; Ba/F3 EpoR-JAK2V617F viability, CellTiter-Glo luminescence; AID 1521; shares compounds with Ba/F3 V617F tox; 580 tested, 66% active; inhibition, % at 5.6 µM;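 active = mean inhibition above the hit cutoff derived in the earlier primary screen, cut at about 25% in these data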;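 also: 0% = DMSO-treated cells and 100% = JAK inhibitor I control wells; higher means lower luminescence from reduced cell ATP and viability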
* hit, by the source's call; . = no result given. Shown are actives, neighbours in structure and some others; about 2.6% of the full set was active somewhere.

SMILES	KLF5 inh	Ba/F3 V617F tox	BaF3 tox	DNA FID counter	GPR7 antag	IEC-6 tox	others
Cc1ccc(N2C(=O)NC(=O)/C(=C\C=C\c3ccco3)C2=O)cc1C	3.1	-2.5	1.0	-17.1	-7.9	3.9
Cc1ccc2c(c1)C1CN(C)CCC1N2C(=O)c1cn(-c2ccccc2)nc1-c1ccccc1 (stereo not drawn)	-28.7	5.6	12.3	21.5	9.7	2.2
C=CCNC(=S)Nc1ccc(OC(=O)Nc2ccc(Cl)c(Cl)c2)cc1	-23.5	-5.5	-10.9	7.4	39.4*	0.4
O=C(c1ccccc1)C(CN1CCCC1)c1ccccc1 (stereo not drawn)	6.9	1.1	-0.3	-1.4	-0.8	5.3
O=C(O)c1[nH]c(=O)[nH]c(=O)c1F	7.1	64.0*	4.6	6.3	-10.7	-0.9	BaF3 parental 2=20.1;JAK2V617F conf=67.2*
Cc1cc(OC(C)C(=O)NCC(O)c2ccccc2)c2c3c(c(=O)oc2c1)CCC3 (stereo not drawn)	-23.1	.	.	-34.9	-11.7	-1.7
O=C(c1cc2c(s1)CCCCCC2)N1CCC2(CC1)OCCO2	-1.3	-1.2	5.6	-29.6	4.0	-0.4
CN(C)C(Cc1ccccc1)C(=O)c1ccccc1 (stereo not drawn)	-53.9	12.3	34.3*	-2.4	-4.9	-0.7
CCCCOc1ccc(C(C)=O)cc1Cc1c(O)[nH]c(=S)[nH]c1=O	-19.3	.	.	-7.8	-2.0	2.1
C=CC(C)C(C(=O)c1ccccc1)N(C)C (stereo not drawn)	-27.5	27.1*	30.7*	-2.7	-1.5	11.3
O=C1NC(=O)C(=Cc2cc(Cl)ccc2OCc2ccc(C(=O)O)cc2)C(=O)N1	-41.5	0.6	7.9	-13.2	4.4	-2.0
CCOC(=O)c1ccc(NC(=O)c2c(O)[nH]c(=O)[nH]c2=O)cc1	7.4	-2.0	1.8	-6.9	48.0*	-12.2
CCP(=S)(CC)c1ccc(N(C)C)cc1	-4.6	0.4	11.2	-4.6	-6.4	2.5
CCCN(CC1CC1)CC(O)c1ccccc1 (stereo not drawn)	-11.5	.	.	0.1	9.4	-7.2
Cc1cc([N+](=O)[O-])c2ccccc2[n+]1[O-]	71.1*	100.0*	105.5*	-8.1	-9.3	100.9*
CC(C)(C)n1c(O)c(C=Nc2ccc3c(c2)CCC3)c(=O)[nH]c1=O	-30.2	-2.9	63.0*	1.1	-8.7	0.0
C/C(=C\c1ccc(N(C)C)cc1)[N+](=O)[O-]	-6.2	31.6*	-1.4	5.5	5.2	-3.4	BaF3 parental 2=-3.2;JAK2V617F conf=74.0*
O=C(Nc1ccc(Cl)c(Cl)c1)c1ccco1	-145.1	.	.	0.2	1.1	6.6
COC(=O)C1CN(C#N)N(c2ccc(Cl)cc2)C12c1ccccc1-c1ccccc12 (stereo not drawn)	17.9	94.7*	29.5*	-13.3	11.6	45.5*
CC1(C)C[C@H]2C=C(C=O)[C@]3(C=O)C[C@]3(C)[C@H]2C1	16.3	62.7*	5.5	-2.8	3.7	1.4	BaF3 parental 2=102.5*;JAK2V617F conf=99.9*
CC(C)NCC(O)c1ccc(C2CCCC2)cc1 (stereo not drawn)	-37.2	-1.4	8.0	7.1	0.8	-8.9
Cc1ccc(-c2nc(N(C)C3CCN(C)CC3)c3ccccc3n2)cc1	-18.7	4.2	14.4	68.8*	11.4	4.3
CC1(C)C(C(=O)N2CCN(c3ccc(Cl)cc3)CC2)C1(C)C	0.6	.	.	-38.3	3.2	-9.0
CCCC[N+]12CCC(CC1)C(Cc1ccccc1)C2 (stereo not drawn)	8.1	20.4	30.8*	1.3	-5.0	-0.2
O=C(Nc1ccccc1)N1CCC2(CC1)OCCO2	-22.7	30.1*	6.4	2.4	-8.9	-0.3	BaF3 parental 2=-7.3;JAK2V617F conf=-10.3
CC/C(=N\NC(=S)Nc1ccccc1)c1c(O)[nH]c(=O)[nH]c1=O	-48.6	1.1	-4.9	-6.2	1.6	8.1
c1ccc2[nH]c(CCNC3CCCCC3)nc2c1	-11.0	49.3*	1.4	0.2	-9.9	-5.5	BaF3 parental 2=-1.2;JAK2V617F conf=-1.7
Clc1ccc(OCC#CCN2CCCCCC2)cc1	-20.4	0.9	6.2	4.7	-12.5	3.3
COc1ccc(CCC(=O)N2C[C@H]3C[C@@H](C2)c2cccc(=O)n2C3)cc1	-14.0	.	.	-11.5	0.5	8.1
